SMN2 splice up = enhancers of SMN2 splice variant expression; 210,000 compounds, 2.8% hits; Potency, µM (top dose mostly 46.1 µM), without a hit: top-dose activity change, positive = activation, usual class: activators; HEK293 SMN2-luciferase splicing reporter, luminescence, 30-36 h; AID 1458; note: % of control where 0% means no effect; nearly all actives have a fitted effect of over 55% in size
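HEK293 cells carry an SMN2 minigene-luciferase reporter in which exon 7 inclusion puts luciferase in frame. Cells were seeded at 2000 cells/well, attached for 10-12 hours, then exposed to compounds for 30-36 hours at 37C before ONE-Glo luminescence.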
ELG1 genotoxic = genotoxicity induction in ELG1-luciferase HEK293T cells; HEK293T ELG1-luciferase reporter, luminescence, 16 h; Potency, µM (titrated, usually from 46 µM), for inactives: top-dose activity change, positive = activation, hits mostly activators; 330,000 compounds, 1.3% hits; note: % of control where 0% means no effect; nearly all actives have a fitted effect of over 60% in size
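DMSO vehicle served as control against compound-treated ELG1-luciferase HEK293T cells; exposure lasted 16 hr at 37 °C and 5% CO2, followed by ONE-Glo luminescence detection after 30 min.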
NPC1 promoter act = activates the NPC1 promoter; 320,000 compounds, 2.4% hits; Potency, µM (highest dose often 9.22 µM), without a hit: top-dose activation, actives largely listed as activators; AID 485313; Huh7 NPC1 promoter luciferase reporter, 24 h; note: % of control where 0% means no effect; nearly all actives have a fitted effect of over 60% in size
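Luminescence from an NPC1 promoter-driven luciferase reporter in stably transfected Huh7 cells was measured after 24 h compound treatment at 37 °C, followed by 10 min ambient incubation with luciferase detection reagent.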
FLuc counter = inhibits or activates purified firefly luciferase, miR-21 counter-screen; 360,000 compounds, 6.9% hits; purified FLuc, Km substrates, luminescence inhibition; P08659; Potency, µM (highest dose often 57.5 µM), without a hit: top-dose activity change, negative = inhibition, most hits filed as inhibitors;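 note: plate controls were vehicle for no effect and reference inhibitor for full effect; nearly all actives have a fitted effect of over 55% in size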
Target sequence (P08659 whole entry, looked up): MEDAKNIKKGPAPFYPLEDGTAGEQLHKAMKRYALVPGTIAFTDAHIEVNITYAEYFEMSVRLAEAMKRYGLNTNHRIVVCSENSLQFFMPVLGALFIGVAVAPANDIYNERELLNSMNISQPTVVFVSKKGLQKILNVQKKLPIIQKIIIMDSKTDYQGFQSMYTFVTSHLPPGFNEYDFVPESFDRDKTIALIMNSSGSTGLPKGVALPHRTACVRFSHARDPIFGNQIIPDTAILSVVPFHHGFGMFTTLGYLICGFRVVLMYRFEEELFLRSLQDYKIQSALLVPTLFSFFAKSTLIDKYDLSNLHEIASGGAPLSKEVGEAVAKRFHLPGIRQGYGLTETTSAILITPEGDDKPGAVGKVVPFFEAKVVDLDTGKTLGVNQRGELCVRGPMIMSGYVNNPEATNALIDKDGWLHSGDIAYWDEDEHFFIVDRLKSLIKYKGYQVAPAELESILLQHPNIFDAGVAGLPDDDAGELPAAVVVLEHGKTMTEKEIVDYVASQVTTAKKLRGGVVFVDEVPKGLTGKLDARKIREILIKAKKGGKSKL
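Purified P. pyralis luciferase, 10 nM final, with Km-level 10 uM D-luciferin and 10 uM ATP in 50 mM Tris acetate pH 7.5, 10 mM Mg acetate, 0.01% Tween-20, 0.05% BSA; 6-point qHTS titration about 60 µM downward; luminescence read.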
Rab9 promoter act = activators of Rab9 promoter. AID 485297. Potency, µM (doses to about 9.22 µM), for inactives: at the highest dose activation, negative = inhibition, most hits filed as activators. 320,000 compounds, 2.8% hits. Huh7 Rab9 promoter-luciferase reporter, luminescence, 24 h; note: % of control where 0% means no effect; nearly all actives have a fitted effect of over 60% in size
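Huh7 cells stably carrying Rab9 promoter–luciferase reporter, plated 1500 cells/well, compound added after 2 h and incubated 24 h at 37 °C; luciferase luminescence then read after 10 min with detection reagent.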
ELG1 repair inh = blocks ELG1-dependent DNA repair in HEK293T cells. HEK293T ELG1-luciferase reporter, luminescence, 16 h; DNA damage induced by 5-fluorouridine. Potency, µM (doses to about 46.1 µM), for inactives: at the highest dose activity change, negative = inhibition, usual class: inhibitors. 330,000 compounds, 2.3% hits; note: % is set by controls: 0 for no effect and ±100 for the full control effect; nearly all actives have a fitted effect of over 55% in size
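Cells (2,000 per well) received 5-fluorouridine plus test compound or DMSO and were incubated 16 hr at 37 °C, 5% CO2. Luciferase activity was read by luminescence 30 min after ONE-Glo addition; signal suppression marked inhibition of damage-induced ELG1 function.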
Starred values were filed as active, the others as inactive; u = inconclusive; x = not tested or not shown; [ ] = another dose, or the depositor's remark. The list is not random: actives were taken first. Their share in the collection is about 9.3%. Calls come from the whole dose curve; as a rule, active = well fitted curve in the direction sought with a large enough effect; inconclusive = small, poorly fitted or top-dose-only effect, or another doubt; inactive = no such curve, though single readings can be large; an effect the other way counts as inactive or inconclusive. Potency is the fitted concentration of half-maximal effect.

SMILES	SMN2 splice up	ELG1 genotoxic	NPC1 promoter act	FLuc counter	Rab9 promoter act	ELG1 repair inh
CN1CCN(c2ccc(NC(=O)c3ccc(-c4ccccc4F)o3)cc2)CC1	x	u	3.16µM*	2.69µM*	1µM*	u
CN1c2ccccc2C(=O)/C(=C\Nc2ccc(F)cc2F)S1(=O)=O	x	0.2%	2.1%	2.39µM*	-1.1%	3.4%
CC1=NN(c2ccccc2)C(=O)/C1=C/C=C/c1ccc(N(C)C)cc1	-19.0%	-7.9%	1.9%	4.78µM*	5.6%	0.4%
CC1CCCN(c2ccc(C(=O)Nc3cccnc3)cc2[N+](=O)[O-])C1 (configuration not stated)	9.1%	-9.0%	23.4%	u	26.1%	14.6µM*
CCN(CC)S(=O)(=O)c1ccc(N2CCCCC2)c(NC(=O)/C=C/c2ccc(OC)c(OC)c2)c1	-2.0%	0.6%	-6.1%	0.0%	-4.7%	u
O=C(COC(=O)c1cc2ccccc2oc1=O)Nc1ccc(F)cc1F	x	u	2.24µM*	7.57µM*	2.51µM*	u
COc1cc(N/N=C(\C)c2ccc(N)cc2)nc(-c2ccccc2)n1	8.8%	-5.5%	7.2%	15.1µM*	27.9%	u
CC(=C\c1ccccc1)/C=C1/SC(=S)N(CCCC(=O)O)C1=O	x	-0.8%	-15.2%	26.9µM*	-20.3%	u
O=C(Nc1nnc(C(F)(F)F)s1)c1c(F)cccc1F	x	-6.9%	11.8%	u	4.6%	0.0%
CCCCn1c(NC(=O)CC)c(C#N)c2nc3ccccc3nc21	-4.2%	-2.0%	-1.6%	-1.5%	-3.8%	0.0%
O=C(CCCn1c(=S)[nH]c2cc3c(cc2c1=O)OCO3)N1CCN(c2ccc(Cl)cc2)CC1	-60.0%	-4.1%	-6.0%	3.1%	1.8%	23.1µM*
Cc1ccc(S(=O)(=O)N2CCC(C(=O)NC3CC3)CC2)cc1	x	0.0%	-2.0%	1.8%	-0.9%	25.4%
COC(=O)c1c(N)c2ccccc2[nH]c1=O	x	-0.8%	1.7%	5.7%	1.1%	-2.4%
CCC(Oc1ccccc1F)C(=O)NCCN1CCOCC1 (configuration not stated)	x	4.2%	-1.0%	1.2%	4.0%	-3.0%
c1ccc(-c2ccc(OCCCn3cncn3)cc2)cc1	-6.8%	u	25.6%	16.9µM*	21.8%	u
COc1cccc(N=Nc2c(N)[nH]n3c(=O)cc(-c4ccccc4)nc23)c1	-86.2%	-7.7%	-1.4%	10.7µM*	2.9%	6.2%
CC(C)n1c(=N)c(C(=O)NCc2cccnc2)cc2c(=O)n3ccccc3nc21	-0.9%	x	x	-4.4%	x	x
Cc1ccccc1-c1nc(CN2CCC(C(=O)NCCC3=CCCCC3)CC2)c(C)o1	-8.2%	-7.2%	1.4%	-0.9%	-3.6%	u
CSc1ccc(/C=C(/NC(=O)c2ccccc2)C(=O)NCCCn2ccnc2)cc1	x	-7.5%	-0.1%	-1.5%	-4.3%	-4.0%
NC(=O)C1CCN(c2nc(-c3ccc(C(F)(F)F)cc3)cs2)CC1	x	x	x	16.9µM*	x	x
CCOc1ccc(NC(=O)c2oc3ccccc3c2NC(=O)c2cc(C)cc(C)c2)cc1	-9.4%	x	x	4.0%	x	x
Cc1nn(C)cc1CN(C)C(=O)c1cc(-c2ccccc2)nc2ccc(Br)cc12	-11.1%	-12.4%	2.4%	21.3µM*	14.8%	u
COc1ccc(COc2cccc(C=O)c2)cc1	x	-1.0%	u	23.9µM*	u	u
COc1ccc(Nc2oc(-c3ccc(OC)cc3)nc2C#N)cc1	x	u	u	2.39µM*	3.55µM*	u
Clc1nc2c(ccc3ccccc32)[nH]1	x	10.8%	u	u	u	u
SMILES	SMN2 splice up	ELG1 genotoxic	NPC1 promoter act	FLuc counter	Rab9 promoter act	ELG1 repair inh
CCCC(=O)OCC(=O)Nc1ccc(N=Nc2ccccc2)cc1	15.8µM*	20.6µM*	2.24µM*	9.53µM*	3.55µM*	u
O=[N+]([O-])c1cccc(S(=O)(=O)Nc2cccc(-c3ccc(N4CCOCC4)nn3)c2)c1	x	u	25.1%	2.13µM*	u	u
N=c1oc2ccccc2cc1C(=O)NC1CCCCCC1	x	u	u	4.78µM*	-46.1%	u
COc1ccc2oc(C(=O)OC(C)C(=O)Nc3ccc(N4CCOCC4)cc3)c(C)c2c1 (configuration not stated)	x	5.6%	-5.0%	-11.7%	-2.8%	-26.3%
CC(C)(C)N=Cc1cc(-c2ccccc2)sc1O	22.4%	9.2µM*	2.82µM*	5.36µM*	2.24µM*	u
O=C(O)c1ccc(Cn2nnc3sc4c(c3c2=O)CCCC4)cc1	5.2%	u	28.8%	13.5µM*	u	u
O=C(Nc1cccc(NC(=O)c2ccc3c(c2)OCO3)c1)c1ccccc1	10.6%	-1.8%	7.0%	u	0.6%	u
COc1c(C)cccc1C(=O)Nc1ccc(N2CCN(C(=O)c3ccccc3C)CC2)cc1	x	-38.4%	-3.0%	1.4%	-7.5%	10.3µM*
CC[C@]12c3[nH]c4cc(-c5ccco5)ccc4c3CCN1C(=O)[C@@H](CC(=O)NCCC1=CCCCC1)C[C@@H]2C(=O)N1CCN(C(=O)C2CC2)CC1	x	-3.3%	x	x	x	20.6µM*
COc1ccc(N2CC(C(=O)N[C@@H](C)C(=O)NC3CCCC3)CC2=O)cc1 (some centres not stated)	x	-3.4%	-3.7%	-3.0%	-0.2%	u
Fc1ccc(-c2nc3c(Cl)cc(C(F)(F)F)cn3c2Cl)cc1	17.8µM*	16.4µM*	-0.5%	u	0.1%	u
COc1ccc(NC(=O)CCS(=O)(=O)c2cc3c(cc2C)NC(=O)CO3)cc1	x	5.5%	-1.8%	-0.2%	3.1%	5.4%
Cc1cccc(S(=O)(=O)Nc2ccncc2)c1	x	-0.1%	-0.3%	-0.9%	-1.3%	6.1%
O=C(Nc1ccc2c(c1)oc1ccccc12)N1CCOCC1	u	u	3.55µM*	12µM*	3.55µM*	u
O=C(O)c1cc(Cl)c(Cl)cc1C(=O)Nc1cccnc1	10.4%	2.2%	0.0%	-17.0%	-7.3%	3.4%
CCOC(=O)N1CCN(S(=O)(=O)Cc2ccccc2)CC1	-14.3%	-1.5%	1.0%	0.0%	-2.2%	-2.1%
COC(=O)c1cccc(CSc2nc3ccccc3[nH]2)c1	3.16µM*	u	2.51µM*	7.57µM*	u	u

From PubChem
